Assay outcomes: PubChem, several laboratories
LGR2 inh: blocks bursicon-induced cAMP signaling via Drosophila LGR2. HEK293 LGR2, CRE-luciferase, bursicon-stimulated, 4 h. inhibition, % at 9.99 µM. 380,000 tested, 0.35% active;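 active = drop in luminescence signal, shown as inhibition above about 50% in the replicate tests, limit read from the data, passing the limit was not always enough; inconclusive = probably only some replicates passing the limit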;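 also: agonist challenge used bursicon conditioned medium at about half maximal strength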
TROY signal inh: blocks TROY-dependent signaling in reporter cells. Q293 LMP1-TROYcd NF-kB luciferase reporter, 4 h. inhibition, % at 10 µM. 360,000 tested, 0.98% active. AID 1347056;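 active = compounds whose plate-normalised and pattern-corrected inhibition of the luciferase reporter signal at the single screening dose is 50% or more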
EBV LMP1 NFkB: inhibitors of Epstein-Barr LMP1-induced NF-kappaB reporter; LMP1-induced NF-kappaB luciferase reporter cells, luminescence; inhibition, % at 12.5 µM; 350,000 tested, 0.69% active; AID 504558; in the data active = inhibition above about 41%; inconclusive = no clear call, values can overlap the other calls;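 also: 0% = neutral control wells and 100% = reference inhibitor control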
MITF TRPM1 inh: reduces MITF-dependent TRPM1 promoter luciferase signal; SK-MEL-5 TRPM1 promoter luciferase, 24 h; inhibition, % at 12.5 µM; 330,000 tested, 0.83% active; AID 488899;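 active = mean inhibition across replicates of 60% or more, whatever share of single replicates reaches that level; inconclusive = some that reach 60%, reason not given; inactive = mean inhibition across replicates below 60%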
MITF act: activators of MITF-driven TRPM1 promoter activity in SK-MEL-5 cells. SK-MEL-5 TRPM1-promoter luciferase, 24 h; % of positive control, neutral wells = 0. activation, % at 12.5 µM. 300,000 tested, 0.75% active. AID 588334;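 active = mean activation of at least 80% with every replicate also reaching 80%; inconclusive = mean reaches 80% but some replicate falls short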;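 also: 0% = neutral control wells and 100% = parthenolide positive control wells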
TWEAK Fn14 block: TWEAK-Fn14 signaling inhibition; TWEAK-stimulated Fn14 reporter cells, luciferase luminescence, 8 h; inhibition, % at 10 µM; 360,000 tested, 2% active; in the data active = inhibition above about 50%
Active calls of the source: *; u = inconclusive; x = not tested or not shown. An excerpt weighted towards active compounds, which were near 3% of everything screened.

SMILES | LGR2 inh | TROY signal inh | EBV LMP1 NFkB | MITF TRPM1 inh | MITF act | TWEAK Fn14 block
C[C@H](NC(=O)C[C@H]1C[C@H]2c3cc(NS(C)(=O)=O)ccc3O[C@H]2[C@H](CO)O1)c1ccccc1 | 0.1 | x | x | x | x | x
O=C(COc1ccc(Cl)cc1Cl)NC(=O)N1CCCCC1 | x | 0.3 | 5.3 | -92.2 | 95.0* | 61.2*
Cc1ccccc1CNC(=O)C1CCCN(c2nnc(C)c3c(C)n(-c4ccccc4)nc23)C1 (stereo unspecified) | 15.1 | 28.0 | -3.1 | 82.3* | -80.4 | -15.8
C(=C\c1ccccc1)/CSc1ccccn1 | -74.4 | -60.0 | -13.4 | -99.6 | 108.5* | -34.3
O=C(Nc1nc2ccccc2[nH]1)c1ccc(F)cc1 | -25.6 | 10.3 | 29.5 | -7.5 | 5.6 | 69.1*
CCN(CC)CCNC(=O)c1ccc(NC(=O)c2cccc(S(=O)(=O)N3c4ccccc4CC3C)c2)cc1 (stereo unspecified) | 0.8 | 12.1 | -5.2 | 93.0* | -92.4 | 10.2
N#C/C(=C\c1cccs1)C(=O)Nc1nccs1 | -17.9 | 2.2 | -22.7 | -94.5 | u | 52.9*
Cc1nn(-c2ccccc2)c2nc(C(Cl)(Cl)Cl)[nH]c(=O)c12 | -0.3 | 51.2* | 1.8 | 5.9 | 1.8 | 12.4
COc1ccc2c3c(n(C)c2c1)[C@@H](CO)N(Cc1ccncc1)CC31CCN(C(=O)Nc2cccc(F)c2)CC1 | -6.9 | x | x | x | x | x
CC(c1ccco1)N(C(=O)COc1ccc(Cl)cc1)c1ccccn1 (stereo unspecified) | x | -19.3 | 0.0 | -34.5 | 33.7 | 36.2
c1ccc(-c2nnc(-c3ccccn3)nc2NC2CCCCC2)cc1 | 11.2 | -5.3 | 86.1* | 73.8* | -72.6 | -17.2
O=C(C[C@H]1C=C[C@H](NC(=O)CC2CC2)[C@@H](CO)O1)NCC(F)(F)F | -20.2 | x | x | x | x | x
COc1ccc(-c2csc(NC(C)=O)n2)cc1OC | x | -6.5 | -6.7 | -21.8 | x | -20.6
O=C(COc1ccccc1[N+](=O)[O-])Nc1ccc(NC(=O)c2cc3ccccc3o2)cc1 | -0.8 | 51.9* | 3.0 | 14.9 | -14.1 | 1.4
CN(C)C(=O)c1ccc(-n2nc(C(F)(F)F)c3c2CCCC3)cc1 | 1.6 | x | -0.6 | -7.7 | 5.0 | 58.7*
C[C@@H]1CN([C@H](C)CO)C(=O)c2cc(-c3cncnc3)cnc2O[C@H]1CN(C)C(=O)Cc1ccccc1 | 1.0 | x | x | x | x | x
Cc1oc(-c2ccc(Cl)cc2)nc1CN1CCC(C(=O)NCCCN2CCOCC2)CC1 | x | -2.3 | -12.2 | 3.8 | x | 22.3
CN(CCc1ccccc1)C(=O)c1ccc(NC(=O)Cc2ccc(NC(=O)C3CCCN(C(=O)C4CCC4)C3)cc2)cc1 (stereo unspecified) | 2.3 | 1.4 | 5.1 | 12.6 | -9.8 | 32.2
CC1CC(C)CN(c2ncnc3c2cnn3-c2ccc(Cl)cc2)C1 (stereo unspecified) | 10.3 | 78.1* | -54.8 | -19.6 | 19.0 | 76.7*
Cc1ccc(Cl)cc1NC(=O)CC(O)(C(F)(F)F)C(F)(F)F | x | 53.5* | 13.7 | 4.0 | -4.1 | 31.0
O=C(Nc1ccc(S(=O)(=O)N2CCOCC2)cc1)c1nn(-c2ccc(F)cc2)ccc1=O | 2.1 | 10.9 | 0.2 | -9.0 | 13.2 | -11.1
COC(=O)c1ccc(CSC2=NCCS2)cc1 | -60.8 | -40.0 | -24.9 | -79.6 | 84.2* | -19.8
Cn1c(=O)n(C)c2cc([N+](=O)[O-])c(N3CCN(S(=O)(=O)c4ccc5ccccc5c4)CC3)cc21 | x | -5.7 | 3.2 | 6.8 | -7.8 | -14.9
CC(C)NC(=O)N1CCCCN2[C@@H](CO)[C@@H](c3ccc(C#CC4CC4)cc3)[C@@H]2C1 | -17.0 | x | x | x | x | x
O=C(CSc1nc2ccccc2s1)Nc1ccc(Cl)c(S(=O)(=O)N2CCOCC2)c1 | -0.1 | 30.4 | 20.5 | 30.5 | -27.4 | 64.9*
SMILES | LGR2 inh | TROY signal inh | EBV LMP1 NFkB | MITF TRPM1 inh | MITF act | TWEAK Fn14 block
N#C/C(=C\c1ccc(Sc2ccccc2)o1)c1nc2ccccc2[nH]1 | -67.6 | -11.0 | -11.7 | -115.5 | 121.1* | -5.9
CN1/C(=C\C(=S)NC(=O)c2cccc(Br)c2)C(C)(C)c2ccccc21 | x | 37.4 | 20.0 | 15.4 | -14.1 | 72.4*
Cc1cs/c(=N/C(=S)Nc2ccccc2)n1C | -59.2 | -34.1 | -7.6 | -108.7 | 102.0* | 3.1
CN(C)CCCN(C(=O)c1ccc(Br)s1)c1nc2cc3c(cc2s1)OCCO3 | 5.5 | -7.9 | -24.7 | 17.2 | -15.5 | 0.3
Nc1c(C(=O)NC2CCCCC2)nsc1C(=O)OCC(=O)NC1CCCCC1 | x | 17.2 | -15.3 | 5.5 | x | 1.8
O=C(Nc1cc(F)ccc1F)N1CC(=O)N2[C@H](CO)[C@@H](c3ccc(-c4ccccc4)cc3)[C@@H]2C1 | 14.8 | x | x | x | x | x
O=C(C[C@@H]1CC[C@@H](NC(=O)C2CC2)[C@H](CO)O1)Nc1nccs1 | -10.5 | x | x | x | x | x
CCCc1cn(CC[C@H]2CC[C@@H](NC(=O)Cc3cccnc3)[C@@H](CO)O2)nn1 | 14.0 | x | x | x | x | x
CCOC(=O)c1cccc(NC(=O)/C=C/c2ccc3c(c2)OCO3)c1 | -66.5 | 51.4* | 8.9 | 6.0 | -5.3 | 70.5*
C=CC[C@H](CC(=O)N(CCO)Cc1ccccc1)C(=O)N[C@@H](COC(=O)[C@@H](CC=C)CC(=O)OC(C)(C)C)Cc1c[nH]c2ccccc12 | 24.6 | -0.4 | 1.6 | 7.8 | -7.2 | 35.5
CC1=C(CC(=O)O)c2cc(F)ccc2/C1=C/c1ccc(S(C)=O)cc1 (stereo unspecified) | 18.9 | 7.6 | 0.4 | -8.4 | 3.9 | 9.9
CCN(CC)S(=O)(=O)c1cccc(C(=O)/C=C2/N(C)c3ccccc3C2(C)C)c1 | 17.8 | 33.4 | 5.7 | 7.1 | -1.3 | 61.0*
CCCNC(=O)N[C@H]1CC[C@@H](CCNS(=O)(=O)c2cccc(F)c2)O[C@@H]1CO | 8.3 | x | x | x | x | x
C[C@@H]1CN([C@@H](C)CO)S(=O)(=O)c2ccc(C#Cc3ccccc3)cc2O[C@H]1CN(C)C | 1.6 | x | x | x | x | x
O=C(CN1C(=O)c2ccccc2S1(=O)=O)c1ccccc1 | x | 76.5* | 61.3* | 59.6 | x | 100.4*
CCc1nnc(NC(=O)c2cccc(S(=O)(=O)N3CCN(C)CC3)c2)s1 | 9.1 | -14.6 | -1.1 | x | x | 16.1
CCC(C)C(=O)Nc1ncc2c(n1)CC(c1cccs1)CC2=O (stereo unspecified) | x | -10.1 | -4.4 | 6.0 | x | -17.4
O=C(O)C/C(=C\c1ccc(N2CCOCC2)c([N+](=O)[O-])c1)c1nc2ccccc2s1 | -24.1 | 51.6* | -9.0 | -2.0 | 0.2 | 45.4
CCCC(=O)Nc1ccc2c(c1)C(=O)N(C)[C@@H]1CC[C@@H](CC(=O)NCc3ccccc3F)O[C@@H]1CO2 | -3.4 | x | x | x | x | x
CC(C)CC#Cc1ccc([C@H]2[C@H](CO)N3C(=O)CN(C(=O)Cc4ccccc4)C[C@@H]23)cc1 | 6.5 | x | x | x | x | x
c1ccc2sc(NN=C3CCCCCC3)nc2c1 | 55.4* | 76.3* | 0.8 | 2.8 | -0.1 | 76.2*
Cn1nc(C(=O)Nc2ccc(S(=O)(=O)N3CCCCC3)cc2)ccc1=O | x | 5.2 | 15.6 | 9.3 | -10.3 | 104.1*
CCS(=O)(=O)c1cc([N+](=O)[O-])c(Sc2ccccc2NC(C)=O)s1 | 30.4 | 68.4* | -8.0 | 1.9 | x | 61.3*
COC(=O)c1c(-c2ccccc2)[nH]c(-c2nccc3ccccc23)c1C(=O)OC | -21.4 | 3.4 | -1.4 | x | x | 15.1
Nc1ccc(C(=O)n2c3ccccc3c3ccccc32)cc1 | 0.3 | 51.3* | 18.1 | 55.2 | -54.8 | 36.6
COc1ccc(/C=N/Nc2cc(C)nc3c(C)cccc23)cc1 | 3.4 | -71.1 | -4.0 | 79.3* | x | -114.7
